Consider 33 compounds from ChEMBL document CHEMBL3433997, “St. Jude Leishmania screening dataset” (2016).

What all share (assay type): functional
Assay [1] addresses Solute carrier family 2, facilitated glucose transporter member 1 (Homo sapiens) (UniProt P11166). Nature of the assay: ST_JUDE_LEISH: Cytotoxicity at 2uM final concentration against transgenic Leishmania Mexicana promastigotes LmGLUT1 that are glucose transport deficient and complemented with the human glucose transporter GLUT1. Activity is measured by DNA content using SYBR green in vitro.

The target of assay [2] is Hexose transporter 1 (Plasmodium falciparum) (UniProt O97467). The assay can be described thus: ST_JUDE_LEISH: Cytotoxicity at 2uM final concentration against transgenic Leishmania Mexicana promastigotes LmPfHT that are glucose transport deficient and complemented with the Plasmodium falciparum hexose transporter. Activity is measured by DNA content using SYBR green in vitro.

In assay [3] the target is Glucose transporter (Leishmania mexicana) (UniProt O61059). The assay can be described thus: ST_JUDE_LEISH: Cytotoxicity at 2uM final concentration against transgenic Leishmania Mexicana promastigotes LmGT2 that are glucose transport deficient and complemented with the L. Mexicana glucose transporter 2. Activity is measured by DNA content using SYBR green in vitro.

Each structure is given as a SMILES string.

Solute carrier family 2, facilitated glucose transporter member 1 (Homo sapiens), sequence (P11166 whole entry): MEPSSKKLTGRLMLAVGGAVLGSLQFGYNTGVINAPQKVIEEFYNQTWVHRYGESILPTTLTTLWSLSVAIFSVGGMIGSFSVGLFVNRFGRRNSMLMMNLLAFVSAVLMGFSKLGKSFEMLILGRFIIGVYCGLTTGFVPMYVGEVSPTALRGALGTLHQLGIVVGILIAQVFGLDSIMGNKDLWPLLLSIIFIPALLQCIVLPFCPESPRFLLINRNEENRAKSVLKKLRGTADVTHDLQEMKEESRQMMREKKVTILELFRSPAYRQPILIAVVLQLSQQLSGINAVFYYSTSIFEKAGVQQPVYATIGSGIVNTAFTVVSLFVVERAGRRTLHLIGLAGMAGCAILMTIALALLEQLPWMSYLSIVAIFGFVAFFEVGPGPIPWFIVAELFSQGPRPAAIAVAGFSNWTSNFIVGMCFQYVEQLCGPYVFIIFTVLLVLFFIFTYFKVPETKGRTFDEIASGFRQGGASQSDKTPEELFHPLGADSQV

As usually defined, the inhibition is the drop in the measured response relative to a control, in per cent. In the case of `CC(C)c1ccc(NC(=O)c2ccc(CN3CCCN(Cc4cccc(Cl)c4)CC3)cc2)cc1`, the inhibition stood at 0.69% in assay [1], 1.46% in assay [2] and 1.59% in assay [3].

Take `O=C(Nc1ccc(Cl)cc1)N1CCN(C2CCCCC2)CC1`: the figures for the inhibition in assay [1], in assay [2] and in assay [3] were 4.49%, 2.78% and 3.2%, respectively.

As to `Nc1nc(N)c2c(ccc3[nH]c(-c4ccccc4Cl)nc32)n1`, the inhibition in assay [1] is 77.1%; in assay [2], 69.7%; in assay [3] it was 61.8%.

With `CCN1CCN(c2cc(C)c3cc(NC(=O)c4cccc(Cl)c4)ccc3n2)CC1`, the inhibition in assay [1] was 7.2%; in assay [2], 9.24%; in assay [3] it was 8.84%.

For `O=C(/C=C/c1ccc(Cl)c(Cl)c1)NCCCCCN1CCCN(C(=O)Nc2ccc(F)c(F)c2)CC1`, the inhibition in assay [1] came to 2.67%; in assay [2], 2.88%; in assay [3], 6.1%.

Regarding `C=CCOC(=O)N1CCC(CNCc2cccc(-c3ccc(-c4nc5cccc(C)c5[nH]4)cc3)c2)C1` (centres undefined), the inhibition came out at 6.3% in assay [1], 8.62% in assay [2] and 9.02% in assay [3].

Consider `COc1c(C2CCN(CCCCNC(=O)c3noc(-c4ccc(C#N)cc4)n3)CC2)ccc2c1CCCC2`, for which the figures for the inhibition in assay [1], in assay [2] and in assay [3] were 2.99%, 1.9% and 2.85%, respectively.

`Oc1ccc2[nH]c(-c3cccc(F)c3)nc2c1CNCc1ccccc1`: the inhibition in assay [1] turned out to be 9.11%; in assay [2], 3.29%; in assay [3] it was 2.86%.

On to `COc1cccc(NC(=O)Nc2ccc(C)c(-c3ccc(C(=O)Nc4ccncc4)cc3)c2)c1`, for which the inhibition in assay [1] was -1.55%; in assay [2] it was -1.72%; in assay [3], -0.17%.

As to `COc1ccccc1-c1csc(C(=O)NC2CCCCN(Cc3ccc(C(C)(C)C)cc3)C2)c1` (centres undefined), the inhibition in assay [1] came out at 2.42%; in assay [2], 1.58%; in assay [3] it was 2.61%.

In the case of `O=C(NC1CC1)c1cnc(N2CCC(COc3cccc(F)c3)CC2)c(Cl)c1`, the figures for the inhibition in assay [1], in assay [2] and in assay [3] were 1.83%, 2.54% and 0.22%, respectively.

For `CC(C)N1CCN(C(=O)c2ccc(CNCCCN3CCN(c4cccc(Cl)c4Cl)CC3)s2)CC1`, the figures for the inhibition in assay [1], in assay [2] and in assay [3] were 1.17%, 1.06% and -0.54%, respectively.

As to `N=C(N)NN=Cc1cc([N+](=O)[O-])ccc1Sc1ccccc1CO`, the inhibition in assay [1] was 1.08%; in assay [2], 1.61%; in assay [3], 0.68%.

In the case of `O=[N+]([O-])c1cccc(/C=N/Nc2ccnc3ccc(C(F)(F)F)cc23)c1`, the inhibition was found to be 4.51% in assay [1], 2.45% in assay [2] and 0.3% in assay [3].

In the case of `OC(CN1CCN(Cc2ccccc2)CC1)Cn1c(-c2ccccc2)c(-c2ccccc2)c2ccccc21` (centres undefined), the inhibition came out at 2.91% in assay [1], 3.3% in assay [2] and 2.72% in assay [3].

Turning to `O=C(Nc1ccc(Br)cc1)Nc1ccc(Cn2ncc(N3CCCNCC3)c(Cl)c2=O)cc1`, the inhibition in assay [1] was -2.08%; in assay [2], 0.01%; in assay [3], 2.81%.

Regarding `O=C(Nc1ccc(Br)cc1)c1cc(Br)ccc1NS(=O)(=O)c1cc(C(F)(F)F)cc(C(F)(F)F)c1`, the inhibition in assay [1] was -2.23%; in assay [2], 0.04%; in assay [3] it was -0.28%.

As to `Cc1cc2c3c(N)nc(N)nc3ccc2n1C(C)C`, the inhibition in assay [1] is 75.6%; in assay [2], 79.8%; in assay [3] it was 67.2%.

For the compound `CCn1cc(CN2C(=O)C(c3ccccc3)(c3ccccc3)N=C2N)cn1`, the inhibition in assay [1] is 1.83%; in assay [2], 2%; in assay [3] it was -1.54%.

For the compound `O=C(Nc1cccc(-c2ccc(CN3CCNCC3)cc2)c1)c1cccc(Cl)c1`, the inhibition is -0.47% in assay [1], -1.87% in assay [2] and -2.68% in assay [3].

Consider `O=C(NCCCN1CCCCC1)c1cccc(Nc2nccc(Nc3ccc(Oc4ccccc4)cc3)n2)c1`, for which the inhibition in assay [1] was -2.69%; in assay [2], -2.52%; in assay [3] it was -2.53%.

Turning to `COc1ccc2ccccc2c1CCCCN1CCN(CC(c2ccc(F)cc2)N2CCC(N3CCCC3)CC2)CC1` (centres undefined), the inhibition in assay [1] was found to be 3.25%; in assay [2], 3.63%; in assay [3] it was 7.05%.

For the compound `CC(CC1CCCCC1)NCc1ccccc1OCCC(=O)N1CCCC1C(N)=O` (centres undefined), the inhibition amounted to 3.79% in assay [1], 3.8% in assay [2] and 0.2% in assay [3].

On to `O=C(Nc1nc2cc(S(=O)(=O)NCCCN3CCOCC3)ccc2n1CCCn1ccnc1)c1ccc(Cl)cc1`, for which the results for the inhibition in assay [1], in assay [2] and in assay [3] were 5.51%, 5.43% and 4.2%, respectively.

For the compound `CNC(=O)c1ccccc1Nc1cc(Nc2cc(OC)ccn2)ncc1Cl`, the inhibition in assay [1] is 5.77%; in assay [2], 7.66%; in assay [3], 6.6%.

Take `COc1ccc(-c2cccc(NC(=O)c3cccc(Cl)c3)c2)cc1CN1CCC(O)CC1`: the results for the inhibition in assay [1], in assay [2] and in assay [3] were 8.59%, 6.33% and 5.34%, respectively.

In the case of `Cc1ccc(NC(=O)NC2CCN(c3ccnc4ccccc34)CC2)cc1`, the inhibition was determined as 1.13% in assay [1], 1.21% in assay [2] and 2.3% in assay [3].

As for `COCCN1CCC(CNCC(C)(C)c2nc(-c3ccc(Cl)c(O)c3)c(-c3ccncc3)[nH]2)CC1`, the inhibition in assay [1] was 7.22%; in assay [2] it was 7.6%; in assay [3] it was 7.7%.

`CN(C)c1ccc(C2(c3ccccc3)N=C(N)N(CCCc3ccccc3)C2=O)cc1` (centres undefined): the inhibition was 3.64% in assay [1], 3.4% in assay [2] and 0.65% in assay [3].

`CS(=O)(=O)CCNCc1cccc(-c2cc3c(Nc4ccc(OCc5cccc(F)c5)c(Cl)c4)ncnc3s2)c1`: the values for the inhibition in assay [1], in assay [2] and in assay [3] were -0.25%, -0.11% and -2.47%, respectively.

Consider `COc1cc(OC)c(OC)cc1CN1CCC2(CC1)CN(Cc1ccc(Cl)c(Cl)c1)C(=O)O2`, for which the results for the inhibition in assay [1], in assay [2] and in assay [3] were 10.3%, 9.41% and 8.16%, respectively.

In the case of `COc1cc(-c2[nH]c(-c3ccc(OCCN(C)C)cc3)cc2-c2ccncc2)ccc1Cl`, the inhibition in assay [1] was determined as 1.46%; in assay [2], 1.55%; in assay [3] it was 1.76%.

Consider `CN1CCN(CC(=O)Nc2cccc(-c3cccc(-c4nc5cc(C(F)(F)F)ccc5[nH]4)c3)c2)CC1`, for which the values for the inhibition in assay [1], in assay [2] and in assay [3] were 3.23%, 2.92% and 3.87%, respectively.
